# Source: PubChem BioAssay
# Rows were chosen to be rich in hits. Some 21% of all compounds tested hit in one or more screens of this group.
# ClpP mod = qHTS Assay for Activators of ClpP. Potency, µM (titrated, usually from 57.5 µM), for inactives: top-dose activity change, negative = active. hit rate 1.9% among 340,000. ATP-dependent Clp protease proteolytic subunit (Bacillus subtilis (strain 168)), P80244. AID 651965, 2013. purified B. subtilis ClpP, FRET peptide cleavage, 20 min; active means well fitted falling curve with a large enough effect; inconclusive means small, poorly fitted or top-dose-only effect; inactive means no such curve, though single readings can be large or run the other way; further: potency means the concentration at half of the fitted maximal effect; the source files actives as falling curves though it sought activators and does not explain the sign; nearly all actives have a fitted effect of over 65% in size
# Target sequence (P80244 whole entry, looked up): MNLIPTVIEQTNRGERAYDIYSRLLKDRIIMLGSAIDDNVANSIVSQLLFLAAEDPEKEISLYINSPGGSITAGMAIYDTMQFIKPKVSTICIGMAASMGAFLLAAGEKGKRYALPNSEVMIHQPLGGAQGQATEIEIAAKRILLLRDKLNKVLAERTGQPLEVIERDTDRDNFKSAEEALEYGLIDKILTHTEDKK
#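 FRET quenching reversal measured ClpP activation: 10 microg/mL B. subtilis ClpP at pH 8 with the FRET-FV decapeptide, read at 430 nm after 320 nm excitation. The 20-min minus 0-min signal was scaled between DMSO/no-enzyme wells and ADEP (5.8 microM final).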
# TDP1 cell CPT = DT40-hTDP1 cell growth loss with CPT; Potency, µM (highest dose often 46.2 µM), for inactives: at the highest dose activity change, negative = growth inhibition, usual class: inhibitors; chicken DT40 Tdp1-/-;hTDP1 cells + 20 nM CPT, ATP luminescence, 48 h; hit rate 12% among 420,000; further: potency means the concentration at half of the fitted maximal effect; on the % scale 0 is the no-effect control and ±100 the full control effect; nearly all actives have a fitted effect of over 55% in size
#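 Chicken DT40 Tdp1-/- cells complemented with human TDP1, 400 cells/well, exposed to compounds plus 20 nM camptothecin for at least 48 h at 37 C; viability read as ATP content by CellTiter-Glo luminescence.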
# DT40 TDP1 no CPT = qHTS for Inhibitors of human tyrosyl-DNA phosphodiesterase 1 (TDP1): qHTS in cells in absence of CPT; AID 686978, 2013; Potency, µM (series often up to 46.2 µM), inactives show top-dose activity change, negative = growth inhibition, hits mostly inhibitors; hit rate 15% among 420,000; DT40 Tdp1-/- hTDP1 cells, no CPT, ATP luminescence, 48 h; further: potency means the concentration at half of the fitted maximal effect; on the % scale 0 is the no-effect control and ±100 the full control effect; nearly all actives have a fitted effect of over 55% in size
#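 A cellular qHTS used chicken DT40 cells lacking endogenous Tdp1 but carrying stably transfected human TDP1. Compounds were applied without camptothecin, and cell growth kinetics were judged by ATP-dependent luminescence after ≥48 hr.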
# D3 antag = blocks the human D3 dopamine receptor. P35462. AID 652054. D3R cells, DiscoveRx beta-arrestin luminescence, antagonist mode; stronger effect = lower value. hit rate 2.5% among 360,000. max response, negative = inhibition, %; in the data active means max response below about -50%; inconclusive means no clear call, values can overlap the other calls; further: on the % scale 0 is the no-effect control and ±100 the full control effect
# Target sequence (P35462 whole entry, looked up): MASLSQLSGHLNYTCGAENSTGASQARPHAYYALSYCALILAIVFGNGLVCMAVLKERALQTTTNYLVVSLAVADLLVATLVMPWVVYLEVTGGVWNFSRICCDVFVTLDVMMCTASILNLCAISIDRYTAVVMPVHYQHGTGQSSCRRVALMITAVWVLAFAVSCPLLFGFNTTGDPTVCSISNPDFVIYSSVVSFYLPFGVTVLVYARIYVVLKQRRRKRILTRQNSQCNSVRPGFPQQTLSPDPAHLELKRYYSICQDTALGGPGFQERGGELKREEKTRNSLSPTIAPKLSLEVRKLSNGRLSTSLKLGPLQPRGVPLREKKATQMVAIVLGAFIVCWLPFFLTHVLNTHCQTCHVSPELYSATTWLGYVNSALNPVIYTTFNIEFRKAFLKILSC
#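 Cells expressing the human receptor were seeded at 1500 cells/well, incubated overnight at 37 degrees C in 5% CO2, then exposed to library compounds with dopamine controls for 90 minutes at 37 degrees C before luminescent detection.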
# D3 ag = agonists of human D3 dopamine receptor; hit rate 0.58% among 410,000; D3R DiscoveRx beta-arrestin cells, luminescence, 90 min; AID 652048; P35462; max activation, %; in the data active means max activation above about 30%; further: 0% is about no effect
#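 Agonist mode: compounds and dopamine controls were applied to plated cells for 90 min at 37 degrees C after an overnight attachment at 1500 cells/well. Luminescent read-out followed 30 - 60 minutes at room temperature with DiscoveRx detection reagent.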
# IL-1B inflam inh = blocks inflammasome-driven IL-1 beta release | AID 743279 | THP-1 LPS/ATP IL-1B secretion, AlphaLISA, 16 h; stronger effect = lower value | hit rate 4.7% among 360,000 | activity change, % at 57.5 µM; in the data active means activity change below about -50%; inconclusive means mostly about -30% to -49%; further: on the % scale 0 is the no-effect control and ±100 the full control effect
#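 THP-1 cells pretreated 1 hr with compounds (up to 57.5 uM final), then stimulated with LPS (250 ng/mL final) plus ATP (1.25 mM final); secreted IL-1B measured by AlphaLISA after 16 hr, decreased signal indicating inhibition.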
# An asterisk follows results filed as active; u = inconclusive; x = no result shown; ! = not active in a repeat; [ ] = remark or other dose. Unless noted, the call rests on the fitted dose curve; in most records, active means well fitted inhibition curve with a large enough effect; inconclusive means small, poorly fitted or top-dose-only effect; inactive means flat fitted curve, though single readings scatter.
SMILES,ClpP mod,TDP1 cell CPT,DT40 TDP1 no CPT,D3 antag,D3 ag,IL-1B inflam inh
CCOc1ccc2cc(S(=O)(=O)N3CCN(C)CC3)ccc2c1,1%,u,23µM*,-4,-8,-4
O=C1c2ccccc2S(=O)(=O)c2cc(C(=O)N3CCN(c4ccc(Cl)cn4)CC3)ccc21,0%,3%,-11%,22,44*,u
COc1cccc(NC(=O)Cn2c(=O)n(CCC(=O)NCc3ccccc3OC)c(=O)c3ccccc32)c1,-3%,26µM*,u,x,-9,x
Cc1cccc(CSCc2ccc(C(=O)NCC3CCCO3)o2)c1 (stereo not drawn),-1%,u,-26%,10,-1,21
O=C(N/N=C/c1ccc([N+](=O)[O-])o1)c1ccc(O)cc1,1%,2.9µM*,2.9µM*,2,13,63
CN(CC1CCN(CCc2cccc(C(F)(F)F)c2)CC1)C(=O)c1ccc(F)cc1,x,u,u,-87*,-24,u
COc1ccc(C2C(C(=O)c3ccco3)=C(O)C(=O)N2CC2CCCO2)c(OC)c1 (stereo not drawn),x,12%,-23%,u,-6,1
Cc1nnc(NCc2cccc(Cl)c2)c2ccccc12,x,u,u,-2,-7,-21
CCCOc1cccc(C(=O)NC(=S)Nc2ccc(N3CCN(C)CC3)cc2)c1,x,u,u,-24,-14,-1
CCOC(=O)c1[nH]c2ccc(OCC)cc2c1NC(=O)CN1CCCC(C)C1 (stereo not drawn),14µM*,u,u,19,0,-17
Cc1[nH]c2ccccc2c1C(c1ccccn1)N1CCC(C)CC1 (stereo not drawn),-1%,21µM*,21µM*,11,7,-107*
CCN1CCN(c2ccc(S(=O)(=O)N3CCCCC3)cc2N)CC1,-2%,-17%,21%,-10,-15,15
Cc1nc2ccc(NS(=O)(=O)c3c(F)cccc3F)cc2s1,4%,16µM*,16µM*,8,4,6
CC(C)N(c1ccccc1)c1ccc(NC(=O)[C@@H]2O[C@H](CO)[C@H](O)[C@H](O)[C@H]2O)cc1,-1%,-14%,-7%,-5,-9,22
Cc1cccc2nc(-c3ccco3)oc(=O)c12,x,-2%,-18%,-3,11,23
O=C(CSc1nnc2ccc(-c3cccnc3)nn12)Nc1ccccc1F,0%,-3%,-1%,12,2,-14
O=C(NCc1cccnc1)c1cc2nc(-c3cccs3)cc(C(F)(F)Cl)n2n1,-11%,u,u,22,-9,-67*
COc1cccc(NC(=O)c2ccc(C(=O)c3ccccc3)o2)c1,0%,u,18µM*,-8,4,u
CCC1(c2ccccc2)CN(C)C1=O (stereo not drawn),-2%,3%,-13%,-13,-2,-9
CC(=O)N1CCC2(CC1)CCN(C(=O)Nc1cccc(F)c1)CC2,x,0%,-21%,x,x,x
COc1ccc(C(CNC(=O)CCNS(=O)(=O)c2ccc(C)cc2)N2CCOCC2)cc1 (stereo not drawn),x,5%,1%,-14,-14,-18
CCCCCCCCCCCC(=O)[O][Sn]([CH2]CCC)([CH2]CCC)[O]C(=O)CCCCCCCCCCC,x,-11%,0%,x,1,x
COc1cc(/C=C2/C(=N)N3C(c4ccccc4)=CSC3=NC2=O)ccc1OCC(=O)O,2%,21µM*,15µM*,0,-2,-5
CCCCC/C=N/NC(=O)c1[nH]c2ccc([N+](=O)[O-])cc2c1C,x,-24%,u,-12,7,-23
Cc1cc2c3c(c1C)C1(C(=O)N3C(C)(C)CC2C)C(C#N)=C(N)Oc2n[nH]c(C)c21 (stereo not drawn),0%,u,23µM*,-9,0,-19
SMILES,ClpP mod,TDP1 cell CPT,DT40 TDP1 no CPT,D3 antag,D3 ag,IL-1B inflam inh
COc1ccc(NC(=O)Cn2c(=O)cnc3ccccc32)cc1S(=O)(=O)N1CCCCC1,-2%,-27%,-2%,2,1,7
COc1ccccc1NC(=O)/C(C#N)=C/c1cccn1C,-1%,-15%,-27%,-1,0,9
Cc1cc(NC(=O)CSc2nnc3c(C)cc4c(C)ccc(C)c4n23)no1,-5%,1.2µM*,1.5µM*,5,-11,35
Oc1ccc(-c2[nH]ncc2-c2cnn(-c3ccccc3)c2)c(O)c1,-2%,5%,1%,-10,6,-16
COc1ccc(NC(=O)C2(C)CCN2Cc2ccccc2Cl)cc1OC (stereo not drawn),-4%,9.2µM*,8.2µM*,59,11,u
CSCCNC(=O)C1(C)CCN1C(=O)c1ccc(C(C)(C)C)cc1 (stereo not drawn),4%,18µM*,15µM*,-22,4,31
CC(C)Oc1ccc(C(=O)NC(=S)Nc2ccc(CN3CCOCC3)cc2)cc1,x,u,18µM*,1,8,-27
Cc1ccc(N(CC(=O)N2CCN(c3cc(C)ccc3C)CC2)S(=O)(=O)c2c(C)nn(C)c2C)cc1,-1%,21µM*,16µM*,x,-4,x
O=C(CNc1ccccc1)N/N=C/c1ccc([N+](=O)[O-])o1,-1%,10µM*,7.3µM*,u,-6,u
O=C(Nc1cccc(Br)c1)Oc1cccc2cccnc12,-1%,5.2µM*,3.3µM*,-83*,-24,-23
CC(O)CNc1nc2c(c(=O)n(Cc3ccc(Br)cc3)c(=O)n2C)n1C (stereo not drawn),0%,4%,u,5,-6,-3
COc1ccc(S(=O)(=O)NCc2cccs2)cc1,4%,-18%,-5%,39,-4,-11
CCOc1ccc(NC(=S)N(CCN2CCOCC2)Cc2cc3cc4c(cc3[nH]c2=O)OCCO4)cc1,4%,u,-11%,7,4,-53*
Cc1ccc(C(=O)Nc2c(C(=O)NCc3ccc(Cl)cc3)sc3nc(C)cc(C)c23)cc1,u,9.2µM*,13µM*,x,-5,x
Cc1ccc(S(=O)(=O)Oc2cccc(N3C(=O)C4CC=CCC4C3=O)c2)cc1 (stereo not drawn),3%,16µM*,u,43,7,17
CCN(CC)CCCNC(=S)N(Cc1cccs1)Cc1cc2cc3c(cc2[nH]c1=O)OCCO3,x,-29%,u,-20,-22,0
CCOC(=O)CC(=O)CSc1nc2ccc(C)cc2cc1C#N,3%,1.2µM*,0.73µM*,-4,-2,6
COc1ccc(C(=O)Nc2nccs2)cc1,-23%,7%,5%,7,-2,13
